Source: PubChem BioAssay (The Scripps Research Institute Molecular Screening Center)
hgDAF12 agonist: H. glycines DAF-12 receptor agonists, primary screen, cell-based, luminescence, HEK293, GAL4 fusion, UAS-luciferase. HEK293 GAL4-hgDAF12 UAS-luciferase reporter, agonist luminescence; normalized to butyrate control. activation, % at 6.8 µM. 370,000 tested, 1.8% active. Nuclear hormone receptor DAF-12 (Heterodera glycines), GAL4 fusion;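 active = activation above a cutoff set at the mean of all screened compounds plus 3 SD, cut at about 10% in these data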;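 also: 0% = DMSO wells and 100% = sodium butyrate wells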
SMARCA2 act: SMARCA2 (BRM) function activators, primary screen, cell-based, luminescence, high throughput; MG213 cells, MMTV-luciferase reporter, dexamethasone, overnight; activation, % at 9.1 µM; 370,000 tested, 1% active; in the data active = activation above about 7.8%;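 also: 0% = vehicle wells and 100% = reference activator wells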
DAX1 inh-1: DAX1 (NR0B1) inhibitors, primary screen, cell-based, HEK293, Gal4-DAX1, luciferase luminescence | HEK293 Gal4-DAX1 luciferase reporter | AID 504766, 2011 | 340,000 tested, 0.99% active | inhibition, % at 6.75 µM;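 active = inhibition above the mean over all tested compounds plus 3 SD, cut at about 4.2% in these data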;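 also: 0% = DAX1-transfected cells with DMSO and 100% = empty-vector control cells with DMSO; inhibition shows as a rise in luminescence from relieved DAX1 repression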
Target sequence (P51843 207-470 limits assumed): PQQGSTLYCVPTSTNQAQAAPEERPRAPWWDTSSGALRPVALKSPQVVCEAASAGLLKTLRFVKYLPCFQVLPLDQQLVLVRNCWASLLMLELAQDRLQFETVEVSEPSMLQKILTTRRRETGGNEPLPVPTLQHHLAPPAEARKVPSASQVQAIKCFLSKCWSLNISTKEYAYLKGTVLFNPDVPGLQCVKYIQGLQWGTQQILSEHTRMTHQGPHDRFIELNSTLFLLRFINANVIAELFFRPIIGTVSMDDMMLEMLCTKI
hcDAF-12 act: H. contortus DAF-12 nuclear receptor activators, primary screen, cell-based, luminescence, HEK293, lit1-tk-luc reporter. HEK293 hcDAF-12 lit1-tk-luc reporter; 0% DMSO, 100% Δ7-dafachronic acid. activation, % at 6.8 µM. 370,000 tested, 1.4% active;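 active = activation above the mean of all tested compounds plus 3 SD, cut at about 5.5% in these data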;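 also: 100% = response to 3 µM Δ7-dafachronic acid high control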
DAX1 inh-2: DAX1 (NR0B1) inhibitors on StAR promoter, primary screen, cell-based, luminescence, SF-1 (NR5A1), full-length DAX-1. HEK293T StAR-luciferase reporter, SF-1/DAX-1 repression relief. 370,000 tested, 1.1% active. inhibition, % at 6.8 µM. AID 652010, 2013;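 active = inhibition above the mean over all tested compounds plus 3 SD, cut at about 3.6% in these data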;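 also: 0% = DAX-1 cells with DMSO and 100% = cells lacking DAX-1 with DMSO; higher inhibition means more luminescence from relief of DAX-1 repression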
ssDAF12 agonist: S. stercoralis DAF-12 nuclear receptor activators, primary screen, cell-based, luminescence, HEK293, GRIP1 co-expression, lit1-tk-luc. Nuclear hormone receptor DAF-12 (Strongyloides stercoralis). HEK293 ssDAF-12/GRIP1 lit1-tk-luc reporter; % of 3 µM dafachronic acid response. activation, % at 6.8 µM. 370,000 tested, 1% active;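 active = activation above the mean over all tested compounds plus 3 SD, cut at about 0.9% in these data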;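 also: 0% = DMSO-only wells and 100% = 3 µM delta7-dafachronic acid wells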
LXRb hcDAF ctr: LXR agonists, Gal4 luciferase reporter, confirmation, counter-screen for hcDAF-12 agonist project, cell-based, luminescence, HEK293, H. contortus campaign | 3,400 tested, under 10 active | activation, % at 6.8 µM | HEK293 Gal4-LXR tk-luc reporter, 24 h; normalized: DMSO 0%, positive control 100% | shares compounds with hcDAF-12 act;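 active = mean percent activation of the reporter above a cutoff set as the average over tested compounds plus their standard deviation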
hcDAF12 conf: H. contortus DAF-12 receptor agonists, confirmation, cell-based, luminescence, HEK293, lit1-tk-luc, triplicate | shares compounds with hcDAF-12 act | HEK293 hcDAF-12 lit1-tk-luc reporter; % of Δ7-dafachronic acid response | activation, % at 6.8 µM | 3,400 tested, 61% active;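 active = mean activation across triplicate tests above the threshold derived from the earlier primary screen, cut at about 5.5% in these data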;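 also: 0% = DMSO only wells and 100% = 3 µM Δ7-dafachronic acid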
* hit, by the source's call; / = no result shown. Shown are actives, neighbours in structure and some others; about 4.8% of the full set was active somewhere.

SMILES	hgDAF12 agonist	SMARCA2 act	DAX1 inh-1	hcDAF-12 act	DAX1 inh-2	ssDAF12 agonist	LXRb hcDAF ctr	hcDAF12 conf
Cn1c(=S)[nH]c2sc3c(c2c1=O)CCC(C(C)(C)C)C3 (stereo not given)	4	-2	1	1	0	0	/	/
CC1CCCCN1CCCNC(=O)c1ccc(N2CCCC2=O)cc1 (stereo not given)	2	1	1	8.6*	1	-1	0	0
COc1ccccc1NC(=O)c1ccccc1-c1nc(-c2ccccc2OC)no1	-5	3	-3	-3	-3	-2	/	/
O=C(c1cccs1)N(C(=O)c1cccs1)c1ccc(Br)cn1	10	4	2	3	1	0	/	/
Cn1c(=O)c2c(O)cc(=O)n(-c3ccccc3)c2n(C)c1=O	-4	-4	-1	-1	0	-1	/	/
NC(=O)c1c(NC(=O)c2ccccc2F)sc2c1CCCC2	13*	1	5.4*	9.0*	3	0	1	7.3*
Cc1cc(-c2ccccc2)n2ncc(-c3ccccc3)c2n1	8	-1	0	11*	3.9*	0	2	20*
CC(=O)c1cccc(NC(=O)C2(c3ccccc3)CC2(Cl)Cl)c1 (stereo not given)	1	0	-1	-2	0	-1	/	/
Fc1ccc(-n2nnc(-c3cnc4ccccc4c3)n2)cc1	11*	7	-1	9.6*	3	0	0	1
COc1ccc(C(=O)NC(=O)CSc2n[nH]c(N)n2)cc1	-1	4	-1	-1	0	-1	/	/
Oc1ccccc1-c1n[nH]c(-c2ccccc2O)n1	13*	-4	2	7.1*	-1	1.4*	1	9.6*
Cc1ccc(O)c(C2=Nc3ccccc3N=C(c3ccco3)C2)c1	1	-1	1	1	0	-1	/	/
Cc1ccn2cc(-c3ccc(O)c(O)c3)nc2c1	9	0	-2	7.0*	3	1	1	7.5*
c1ccc(CCc2nc(-c3ccccn3)no2)cc1	9	4	2	2	4	-1	/	/
Cc1ccc2nc(NC(=O)c3cccs3)sc2c1	11*	-3	-2	10*	3	1.1*	2	5.9*
COc1ccc(NC(=O)CSc2ccccn2)cc1	5	3	0	1	1	-1	/	/
Cn1cnc(C(=O)N2CCN(c3ccccc3)CC2)c1C(=O)N1CCN(c2ccccc2)CC1	1	2	1	-1	-1	-1	/	/
COc1cccc(OCc2ccc(Cl)cc2)c1C#N	12*	7	4.8*	8.4*	3	1.7*	2	7.3*
O=C(Nc1ccccc1C(=O)O)c1cc(S(=O)(=O)NCc2ccccc2)ccc1Cl	-1	2	-2	-2	0	-1	/	/
Clc1ccccc1-c1nc(-c2ccccc2)n[nH]1	12*	6	4	15*	3	1	1	6.6*
O=[N+]([O-])c1ccccc1CSc1nc2ccccc2o1	6	1	-1	6.7*	1	0	0	3
N#CCSCC(=O)Nc1ccccc1	1	0	1	1	1	-1	/	/
CCCn1c(/C=C/c2ccccc2)nc2ccccc21	11*	2	1	6.6*	3.6*	0	1	7.9*
N#Cc1c(NC(=O)c2ccc([N+](=O)[O-])o2)sc2c1CCC2	7	6	-2	8.1*	0	1.0*	1	5
CCN(CC)CCn1c2c(c(SCC(=O)Nc3ccc4c(c3)OCCO4)nc1=O)CCC2	0	-1	2	-1	-1	-1	/	/
SMILES	hgDAF12 agonist	SMARCA2 act	DAX1 inh-1	hcDAF-12 act	DAX1 inh-2	ssDAF12 agonist	LXRb hcDAF ctr	hcDAF12 conf
Fc1cccc(Cc2c(-c3cccc(Br)c3)nc3c(Cl)cc(C(F)(F)F)cn23)c1	1	0	/	6.6*	0	0	0	1
Cc1ccc(CS(=O)(=O)CCC(=O)NCCC(C)C)cc1	-1	-3	0	2	0	-2	/	/
c1nc(NCC2CCCO2)c2cc(-c3ccc4c(c3)OCO4)ccc2n1 (stereo not given)	2	/	/	1	/	-1	/	/
Oc1ccccc1-c1nc2c3ccccc3c3ccccc3c2[nH]1	4	-1	2	7.5*	-1	0	0	5
Cn1nc(C(=O)N2CCN(c3ccccc3F)CC2)c2c1-c1ccccc1S(=O)(=O)C2	-2	-1	0	-2	0	-1	/	/
CCCCn1nnnc1NCc1ccc(C)cc1	0	2	1	0	1	-1	/	/
Cc1cc(C)c2c(N)c(C(=O)Nc3ccc(C)c(C)c3)sc2n1	10	3	8.0*	8.3*	3	1.6*	2	9.5*
Cc1cccc(N2CN=c3s/c(=C\c4ccccn4)c(=O)n3C2)c1	0	-1	1	10*	0	1	0	0
CC(=O)Nc1ccc(N/C=C(\C=O)c2nc3ccccc3o2)cc1	1	-1	0	6.7*	0	1.0*	0	6.7*
Nc1nnc(SCC(=O)c2cccc([N+](=O)[O-])c2)s1	-1	-1	-1	-2	0	-2	/	/
O=c1cc(/C=C/c2ccccc2)oc2ccccc12	12*	4	1	6.9*	3.7*	1.6*	1	9.4*
CC(=O)c1c(CC(=O)O)[nH]n(-c2nc3ccccc3s2)c1=O	7	-1	1	6.6*	2	0	0	5
COC(=O)c1c[nH]n2c(=O)c(Cl)c(C)nc12	1	0	3	8.7*	0	-1	0	2
Cc1cccc(C)c1NC(=O)c1ccc2sc([C@@H]3O[C@H](CO)[C@H](O)[C@H](O)[C@H]3O)nc2c1	5	-5	/	0	1	0	/	/
Cc1ccc(C2c3[nH]c4ccccc4c3C[C@H]3C(=O)N(c4ccccc4C(=O)N4CCC(C(=O)O)CC4)C(=O)N23)cc1 (stereo not given in full)	4	2	4	9.6*	3	0	0	3
